Values without a mark were called inactive. For some of these results: Entries with a potency or affinity are not part of this list. The source made the active and inactive calls. Unless noted, how the calls were made is not given here.
Columns and labels:
[1] = antimalarial activity against Dd2 strain (AID 2302;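 active means growth inhibition above 50% at the single 2 µM test dose, taken to imply half-maximal potency below 2 µM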;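 further: 0% = DMSO untreated growth and 100% = chloroquine plus artemisinin killed control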); details: P. falciparum Dd2 in RBCs, LDH growth readout, 72 h; at 2 µM; stronger effect = higher value
[2] = HepG2 cytotoxicity, primary screen, cytotoxicity control for P. falciparum antimalarial project, cell-based, ATP luminescence (AID 2303;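 active means inhibition above 50%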;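 further: 0% = DMSO wells and 100% = digitonin-killed cells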); details: HepG2 viability, 24-48 h, at 10 µM, stronger effect = higher value
[3] = target: L-lactate dehydrogenase (Plasmodium falciparum (isolate CDC / Honduras)) (UniProt Q27743); assay: PfLDH activity inhibition – cell lysate, 3D7 strain, counter-screen for P. falciparum growth inhibition project (AID 2304);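 further: 0% = vehicle and 100% = reference inhibitor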; details: P. falciparum 3D7 crude extract, LDH APAD/NBT absorbance; at 2 µM; stronger effect = higher value
Chain of L-lactate dehydrogenase (Plasmodium falciparum (isolate CDC / Honduras)) (Q27743 whole entry, looked up): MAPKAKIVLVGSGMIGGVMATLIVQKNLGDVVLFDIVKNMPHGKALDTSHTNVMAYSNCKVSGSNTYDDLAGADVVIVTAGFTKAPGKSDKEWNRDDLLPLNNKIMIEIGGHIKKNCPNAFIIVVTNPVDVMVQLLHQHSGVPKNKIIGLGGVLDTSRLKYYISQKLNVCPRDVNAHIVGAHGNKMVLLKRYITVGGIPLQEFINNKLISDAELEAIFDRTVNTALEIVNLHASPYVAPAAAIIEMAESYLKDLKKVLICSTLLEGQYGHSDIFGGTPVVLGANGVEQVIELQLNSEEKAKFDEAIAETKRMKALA

[4] = inhibition of 3D7 malaria parasite growth – strain 3D7 (AID 2306);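 further: 0% = DMSO wells and 100% = chloroquine plus artemisinin control wells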; details: P. falciparum 3D7 erythrocytic growth, LDH absorbance, 72 h; at 2 µM; stronger effect = higher value
[5] = target: Calcium-dependent protein kinase 1 (Plasmodium falciparum (isolate 3D7)) (UniProt P62344); assay: PfCDPK1 kinase inhibitors, biochemical, TCAMS library (AID 1159585; cut-off not given, nearly all actives have IC50 up to about 0.98 µM;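 further: inhibitors leave more ATP so luminescence rises with inhibition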); details: recombinant PfCDPK1, Kinase-Glo ATP depletion luminescence
Chain of Calcium-dependent protein kinase 1 (Plasmodium falciparum (isolate 3D7)) (P62344 whole entry, looked up): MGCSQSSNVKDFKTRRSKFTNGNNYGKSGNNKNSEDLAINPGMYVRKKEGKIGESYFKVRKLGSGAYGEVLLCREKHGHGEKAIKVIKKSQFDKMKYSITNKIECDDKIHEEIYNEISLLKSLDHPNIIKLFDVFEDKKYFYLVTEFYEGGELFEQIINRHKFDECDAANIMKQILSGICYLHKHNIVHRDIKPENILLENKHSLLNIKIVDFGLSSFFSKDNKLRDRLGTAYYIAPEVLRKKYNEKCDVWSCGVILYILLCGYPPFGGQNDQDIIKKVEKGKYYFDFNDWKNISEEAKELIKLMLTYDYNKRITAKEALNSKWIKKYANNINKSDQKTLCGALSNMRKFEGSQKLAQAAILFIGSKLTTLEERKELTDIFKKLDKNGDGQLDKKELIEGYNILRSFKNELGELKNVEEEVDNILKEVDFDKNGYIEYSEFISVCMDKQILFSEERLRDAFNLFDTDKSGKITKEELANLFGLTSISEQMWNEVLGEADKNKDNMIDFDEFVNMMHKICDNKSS

[6] = target: Plasmodium falciparum protein kinase 6 (PK6, PF3D7_1337100) (UniProt Q8IDW1); assay: PfPK6 kinase inhibitors, biochemical, TCAMS library (AID 1159586); details: recombinant PfPK6, Kinase-Glo ATP depletion luminescence
Chain of Plasmodium falciparum protein kinase 6 (PK6, PF3D7_1337100) (Q8IDW1 1-305): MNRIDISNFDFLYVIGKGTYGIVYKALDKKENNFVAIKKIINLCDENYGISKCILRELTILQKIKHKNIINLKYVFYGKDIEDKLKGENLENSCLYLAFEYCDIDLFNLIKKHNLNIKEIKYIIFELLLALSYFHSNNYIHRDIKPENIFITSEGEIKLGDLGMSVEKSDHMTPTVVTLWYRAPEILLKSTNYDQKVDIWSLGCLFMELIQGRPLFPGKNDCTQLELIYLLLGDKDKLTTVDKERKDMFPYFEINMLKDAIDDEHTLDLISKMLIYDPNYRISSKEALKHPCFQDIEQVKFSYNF

[7] = target: Protein kinase 7 (PK7), Plasmodium falciparum 3D7 (PF3D7_0213400) (UniProt Q7YTF7); assay: inhibition of Plasmodium PK7 catalytic activity – biochemical, TCAMS antimalarial set, Kinase-Glo luminescence (AID 1159587); details: recombinant PfPK7, Kinase-Glo ATP depletion luminescence
Chain of Protein kinase 7 (PK7), Plasmodium falciparum 3D7 (PF3D7_0213400) (Q7YTF7 1-343): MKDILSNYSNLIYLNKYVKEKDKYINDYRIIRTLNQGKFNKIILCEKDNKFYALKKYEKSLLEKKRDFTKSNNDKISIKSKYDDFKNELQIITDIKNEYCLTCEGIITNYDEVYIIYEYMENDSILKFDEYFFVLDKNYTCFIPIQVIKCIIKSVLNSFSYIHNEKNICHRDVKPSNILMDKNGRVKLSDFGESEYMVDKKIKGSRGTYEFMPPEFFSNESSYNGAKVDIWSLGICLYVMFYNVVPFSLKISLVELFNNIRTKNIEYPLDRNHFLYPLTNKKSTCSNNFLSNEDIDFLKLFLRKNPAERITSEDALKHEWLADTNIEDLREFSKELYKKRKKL

[8] = target: Calcium-dependent protein kinase 4 (Plasmodium falciparum (isolate 3D7)) (UniProt Q8IBS5); assay: PfCDPK4 kinase inhibitors, biochemical, TCAMS library (AID 1159588; cut-off not given, nearly all actives have IC50 up to about 0.91 µM); details: recombinant PfCDPK4, Kinase-Glo ATP depletion luminescence
Chain of Calcium-dependent protein kinase 4 (Plasmodium falciparum (isolate 3D7)) (Q8IBS5 whole entry, looked up): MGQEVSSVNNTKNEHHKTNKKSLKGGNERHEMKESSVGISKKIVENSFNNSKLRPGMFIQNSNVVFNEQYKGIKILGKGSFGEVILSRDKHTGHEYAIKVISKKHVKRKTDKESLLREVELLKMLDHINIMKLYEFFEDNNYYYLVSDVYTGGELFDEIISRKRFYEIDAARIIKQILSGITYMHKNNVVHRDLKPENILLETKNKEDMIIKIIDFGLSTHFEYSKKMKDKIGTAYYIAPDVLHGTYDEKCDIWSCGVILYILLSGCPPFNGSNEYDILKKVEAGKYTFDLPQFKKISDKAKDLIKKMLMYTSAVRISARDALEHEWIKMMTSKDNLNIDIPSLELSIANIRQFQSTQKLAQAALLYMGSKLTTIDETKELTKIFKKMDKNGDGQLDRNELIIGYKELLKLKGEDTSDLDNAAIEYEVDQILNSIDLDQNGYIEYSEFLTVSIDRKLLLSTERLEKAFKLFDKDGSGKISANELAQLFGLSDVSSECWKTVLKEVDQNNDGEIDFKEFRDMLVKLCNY

| Structure (SMILES) | growth inhibition [1] | inhibition [2] | inhibition [3] [%] | growth inhibition [4] | outcome [5] | outcome [6] | outcome [7] | outcome [8] |
| --- | --- | --- | --- | --- | --- | --- | --- | --- |
| Cc1cc(N2CCCC2)nc(Nc2ccc(NC(=O)c3ccco3)cc2)n1 | 43% | 23% | -3 | 100% (active) | inactive | inactive | inactive | inactive |
| Cc1noc(C)c1-c1cccc(CNCc2ccc(-c3ccc(-c4nc5ccc(F)cc5[nH]4)cc3)cc2)c1 | 92% (active) | 23% | 4 | 102% (active) | inactive | inactive | inactive | inactive |
| COc1ccc2ncc(F)c(CCN3CCC(NCc4cc(OC)c5c(c4)OCCO5)CC3)c2n1 | 53% (active) | -2% | -3 | 101% (active) | inactive | inactive | inactive | inactive |
| COc1ccc2nccc([C@@H](O)CN3CCC(NCc4ccc5nc[nH]c(=O)c5c4)CC3)c2c1 | 4% | 12% | -13 | 99% (active) | inactive | inactive | inactive | inactive |
| N#Cc1ccc(-c2ccc(C(=O)NCCCCN3CCC(n4cnc5ccccc54)CC3)cc2)cc1 | 2% | 15% | -3 | 94% (active) | inactive | inactive | inactive | inactive |
| COc1ccccc1C(=O)C1CCCN(C(=O)c2ccccc2C(F)(F)F)C1 (stereo not given) | 84% (active) | -9% | -4 | 91% (active) | inactive | inactive | inactive | inactive |
| COc1cc(Cc2cnc(N)nc2N)cc(OCCCCC2SC(=O)NC2=O)c1OC (stereo not given) | 0% | -9% | 7 | 94% (active) | inactive | inactive | inactive | inactive |
| CC1(C)N=C(N)N=C(N)N1OCCCc1cccc(C(F)(F)F)c1 | 95% (active) | 62% (active) | -3 | 95% (active) | inactive | inactive | inactive | inactive |
| COc1ccccc1C1CCN(C2CCC(NC(=O)/C=C/c3cccc(Cl)c3F)CC2)CC1 (stereo not given) | 19% | 50% (active) | -4 | 96% (active) | inactive | inactive | inactive | inactive |
| COc1ccc2nccc(NC(=O)C3(O)CCC(NCc4ccc5c(c4)NCCS5)CC3)c2n1 (stereo not given) | 64% (active) | 1% | -1 | 93% (active) | inactive | inactive | inactive | inactive |
| c1ccc2c(Nc3ccc(Oc4ccc(Nc5c6ccccc6nc6ccccc56)cc4)cc3)c3ccccc3nc2c1 | 99% (active) | 21% | -2 | 101% (active) | inactive | inactive | inactive | inactive |
| COc1ccc(CNCCCCCCCNCc2ccc(Cl)c(Cl)c2)cc1Cl | 18% | 27% | 4 | 90% (active) | inactive | inactive | inactive | inactive |
| COC(=O)C(NC(=O)NC1CCN(c2ccnc(Nc3ccc(F)cc3)n2)C1)c1ccccc1 (stereo not given) | 8% | 11% | -2 | 87% (active) | inactive | inactive | inactive | inactive |
| COC(=O)c1ccc(CCC(C)NCC(O)c2cccc(Cl)c2)cc1 (stereo not given) | 94% (active) | -4% | 1 | 100% (active) | inactive | inactive | inactive | inactive |
| CCn1c(-c2nc(-c3ccc4c(c3)OCO4)cnc2N)nc2cnccc21 | 98% (active) | 94% (active) | -7 | 100% (active) | inactive | inactive | inactive | inactive |
| CC(=NNC(=S)NC(C)(C)C)c1ccccn1 | 100% (active) | 63% (active) | -3 | 99% (active) | inactive | inactive | inactive | inactive |
| Nc1ccnc(N2CCC(CCOc3ccnc4cc(Cl)ccc34)CC2)c1 | 99% (active) | 34% | 4 | 100% (active) | inactive | inactive | inactive | inactive |
| O=C(NCc1ccc(F)cc1)Nc1ccc(-c2cccc(-c3nc4ccc(F)cc4[nH]3)c2)cc1 | 99% (active) | 31% | -1 | 100% (active) | inactive | inactive | inactive | inactive |
| CCOC(=O)c1ccc(OCCOc2ccccc2)cc1 | -3% | 63% (active) | -1 | 99% (active) | inactive | inactive | inactive | inactive |
| Oc1c(C(Nc2ccccn2)c2ccco2)cc(Cl)c2cccnc12 (stereo not given) | 65% (active) | 41% | 1 | 87% (active) | inactive | inactive | inactive | inactive |

— PubChem BioAssay
